Screening data as filed in PubChem BioAssay.
ATXN2 expr inh: inhibitors of ATXN2 expression. HEK-293 ATXN2-luciferase reporter, luminescence, 24 h. Potency, µM (doses to about 57 µM), for the others: top-dose activity change, negative = inhibition, most hits filed as inhibitors. 0.72% of 360,000 active. AID 1745845; note: % is set by controls: 0 for no effect and ±100 for the full control effect; nearly all actives have a fitted effect of over 55% in size
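ATXN2-luciferase reporter cells (luciferase flanked by upstream and downstream ATXN2 gene portions) were treated 24 h at 37 °C with compounds at up to 57 uM. SteadyGlo luminescence gave expression; GF-AFC fluorescence gave viability.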
RORg inh: blocks mouse ROR gamma transcriptional activity | 5.4% of 310,000 active | Drosophila S2 Gal4-RORgamma UAS-luciferase reporter, 20 h | P51450 | Potency, µM (highest dose often 53.6 µM), for the others: at the highest dose activity change, negative = inhibition, usual class: inhibitors; note: % is set by controls: 0 for no effect and ±100 for the full control effect; nearly all actives have a fitted effect of over 60% in size
Target sequence (P51450 whole entry, looked up, the tested form may be a part): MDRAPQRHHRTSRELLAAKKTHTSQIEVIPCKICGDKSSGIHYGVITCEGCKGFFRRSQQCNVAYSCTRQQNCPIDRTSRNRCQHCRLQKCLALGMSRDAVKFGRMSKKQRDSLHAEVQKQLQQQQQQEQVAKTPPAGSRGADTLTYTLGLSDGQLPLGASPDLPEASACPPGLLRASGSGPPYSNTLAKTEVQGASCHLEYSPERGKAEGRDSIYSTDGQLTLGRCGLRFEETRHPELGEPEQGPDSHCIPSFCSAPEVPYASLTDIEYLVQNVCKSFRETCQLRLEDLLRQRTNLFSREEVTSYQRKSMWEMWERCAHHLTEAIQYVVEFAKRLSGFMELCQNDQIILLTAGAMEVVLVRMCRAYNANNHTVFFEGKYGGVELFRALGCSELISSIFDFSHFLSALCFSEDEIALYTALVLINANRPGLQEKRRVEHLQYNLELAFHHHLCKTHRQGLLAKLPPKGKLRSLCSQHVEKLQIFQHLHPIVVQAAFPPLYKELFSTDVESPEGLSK
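Stable Schneider cell line, Gal4 DNA-binding domain fused to ROR gamma, UAS-luciferase. Cmpd 1 hr RT → CuSO4 700 uM final → 20 hr RT → luciferase reagent 10 min → luminescence.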
S2 tox: reduces viability in counter-screen for ATXN expression inhibitors; Potency, µM (series often up to 56.7 µM), hits mostly cytotoxic; 0.49% of 400,000 active; AID 651635; S2 cells (HEK-293 line with an ATXN2-luciferase reporter) viability, CellTiter-Fluor protease fluorescence, 24 h; note: nearly all actives have a fitted effect of over 40% in size
Gal4-VP16 FLuc: counter-screen for ROR gamma inhibitors: Gal4-VP16 reporter | Drosophila S2 Gal4-VP16 UAS-luciferase, luminescence, 20 h | Potency, µM (doses to about 53.6 µM), for inactives: at the top dose activity, negative = inhibition, hits mostly inhibitors | 3.5% of 310,000 active | AID 2546;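 note: Gal4-VP16 expression switched on by copper sulfate through the metallothionein promoter; % is set by controls: 0 for no effect and ±100 for the full control effect; nearly all actives have a fitted effect of over 50% in size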
HepG2 viability: HepG2 cytotoxicity, counter-screen for TGF-b inhibitors | HepG2 CAGA-GFP viability, ATP luminescence, 18 h | Potency, µM (series often up to 46.1 µM), for inactives: at the top dose activity change, negative = cytotoxicity, actives largely listed as cytotoxic | 0.76% of 410,000 active
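HepG2 CAGA-GFP cells (1000/well, DMEM with 1% FBS) received compound, then TGF-beta at 500 pg/mL final, and were incubated 18 hours at 37 degrees C. Viability was read by CellTiter-Glo luminescence. Media-only wells were set as complete cell-killing and DMSO as no toxicity.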
TGFb inhibitor: inhibitors of TGF-b signaling | HepG2 CAGA-GFP TGF-b/SMAD3 reporter, GFP fluorescence, 18 h; TGF-beta stimulated, 500 pg/mL final | Potency, µM (doses to about 46.1 µM), for the others: top-dose activity, negative = inhibition, usual class: inhibitors | 1.2% of 410,000 active | AID 588855; note: % is set by controls: 0 for no effect and ±100 for the full control effect; nearly all actives have a fitted effect of over 65% in size
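Read-out: total well GFP (ex488/em500-530) summed from mean per-cell fluorescence. Cells: HEPG2 CAGA-GFP, 1% FBS DMEM, 18 h at 37 degrees C with 500 pg/mL final TGF-beta. Unstimulated wells served as the full-inhibition control; stimulated DMSO wells = 0%.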
Starred values were filed as active, the others as inactive; [ ] = remark or other dose. An excerpt weighted towards active compounds, which were near 6.3% of everything screened. Calls come from the whole dose curve; as a rule, active = well fitted curve in the direction sought with a large enough effect; inconclusive = small, poorly fitted or top-dose-only effect, or another doubt; inactive = no such curve, though single readings can be large; an effect the other way counts as inactive or inconclusive. Potency is the fitted concentration of half-maximal effect.

CC(C)(C)c1ccc(C(=O)N2CCC2(C)C(=O)NCCC#N)cc1 (configuration not stated) was read as ATXN2 expr inh 9%, S2 tox inactive, HepG2 viability 6% and TGFb inhibitor 8%.
`CCc1ccc(C(=O)/C=C/c2cnn(C)c2C)s1` gave RORg inh 5.6µM*, Gal4-VP16 FLuc 8.9µM*, HepG2 viability -28% and TGFb inhibitor 0%.
Screening CC(C)[C@@H](CC(=O)N[C@@H]1CCCC[C@H]1C(=O)N[C@H](CC(=O)N[C@@H](CCC(=O)O)CC(=O)O)Cc1c[nH]c2ccccc12)NC(=O)C[C@H](CO)NC(=O)[C@@H]1CCCC[C@H]1N returned RORg inh 2% and Gal4-VP16 FLuc 2%.
CC(=O)Nc1ccc(/C=C/c2ccnc3ccccc23)cc1 was read as HepG2 viability -24% and TGFb inhibitor 18%.
For Cc1cc(NC(=O)c2ccc(Cn3nc(C)c(Br)c3C)o2)no1 the results were ATXN2 expr inh inconclusive, RORg inh 0%, S2 tox inactive, Gal4-VP16 FLuc 2%, HepG2 viability -13% and TGFb inhibitor -2%.
For COc1ccc(Cc2c(-c3ccccc3)nc3ccc(Cl)cn23)c(C)c1 the results were ATXN2 expr inh 7%, S2 tox inconclusive, HepG2 viability -13% and TGFb inhibitor inconclusive.
Screening O=C(N/N=C/C=C/c1ccccc1)c1cccnc1 returned ATXN2 expr inh 2%, RORg inh 5.6µM*, S2 tox inactive, Gal4-VP16 FLuc inconclusive, HepG2 viability -14% and TGFb inhibitor 11%.
For Cc1ccc(Sc2ncnc3onc(C)c23)cc1 the results were ATXN2 expr inh 11%, RORg inh 10µM*, S2 tox inactive, Gal4-VP16 FLuc 22µM*, HepG2 viability -9% and TGFb inhibitor -7%.
For CNC(=S)/N=C/NOCc1ccc(Cl)cc1Cl the results were ATXN2 expr inh -22%[11.3 µM], RORg inh -24%, S2 tox inconclusive, Gal4-VP16 FLuc -11%, HepG2 viability -13% and TGFb inhibitor 14µM*.
Cc1ccc(OCc2ccc(-c3nc(C#N)c(NCc4ccccc4Cl)o3)o2)cc1 was read as ATXN2 expr inh inconclusive, S2 tox 20µM*, HepG2 viability -62% and TGFb inhibitor inconclusive.
CCC1CC=CC2C1C(=O)N(Cc1ccccc1)C2c1ccc(OC)c(Cl)c1 (configuration not stated) was read as RORg inh 25%, Gal4-VP16 FLuc inconclusive, HepG2 viability -29% and TGFb inhibitor inconclusive.
CCOC(=O)C(=O)CCc1ccccc1 was read as ATXN2 expr inh 3% and S2 tox inactive.
Cc1cc(NC(=O)CCS(=O)(=O)c2cc(Br)cc3c2N(C(=O)C2CC2)CC3)ccc1Br was read as ATXN2 expr inh 8%, S2 tox inactive, HepG2 viability -23% and TGFb inhibitor -6%.
Screening CC(NC(=O)c1cc(F)ccc1F)c1nnc2n1CCN(Cc1ccccc1O)CC2 (configuration not stated) returned S2 tox inactive.
Screening COc1ccc(CC(=O)N2CCc3cc(OC)c(OC)cc3C2COc2ccc3c(C)cc(=O)oc3c2)cc1OC (configuration not stated) returned ATXN2 expr inh 3%, S2 tox inactive, HepG2 viability 3% and TGFb inhibitor -17%.
Screening CCOc1ccc(-c2cc(C(=O)O)c3ccccc3n2)cc1 returned ATXN2 expr inh inconclusive, RORg inh 7.9µM*, S2 tox inactive, Gal4-VP16 FLuc 10µM*, HepG2 viability -41% and TGFb inhibitor 25%.
For COc1cc(C2N=C(N)Nc3nc4ccccc4n32)ccc1OCC(=O)O (configuration not stated) the results were ATXN2 expr inh -2%, S2 tox inactive, HepG2 viability 2% and TGFb inhibitor 8%.
CCCCCn1c(NCc2ccccc2OC)nc2ccccc21 was read as ATXN2 expr inh inconclusive, S2 tox inconclusive, HepG2 viability -43% and TGFb inhibitor 16µM*.
`Cc1ccc(C(=O)N2c3ccc(C)cc3C(C)(c3ccccc3)CC2(C)C)cc1` (configuration not stated) gave HepG2 viability -17% and TGFb inhibitor inconclusive.
`Cc1ccc(C)c2sc(NC(=O)c3nc4ccccc4s3)nc12` gave ATXN2 expr inh 14%, RORg inh 1µM*, S2 tox inactive, Gal4-VP16 FLuc 1µM*, HepG2 viability -33% and TGFb inhibitor -17%.
Screening S=c1[nH]nc(CN2CCCCC2)n1Cc1ccccc1 returned ATXN2 expr inh -5%, RORg inh 3.2µM*, S2 tox inactive, Gal4-VP16 FLuc 18µM*, HepG2 viability -1% and TGFb inhibitor -8%.
`COC(=O)c1ccc(CSc2nc(C)nc3sc(C)c(C)c23)o1` gave ATXN2 expr inh -37%, RORg inh inconclusive, S2 tox inactive, Gal4-VP16 FLuc 4µM*, HepG2 viability -1% and TGFb inhibitor 13%.
`CCCn1c(NC(=O)C2CCN(C(=O)c3ccc(F)cc3)CC2)nc2ccccc21` gave ATXN2 expr inh -17%, RORg inh 7.1µM*, S2 tox inactive, Gal4-VP16 FLuc 8.9µM*, HepG2 viability -69% and TGFb inhibitor inconclusive.
Screening CCOC(=O)C(C)Sc1nc2c(c(-c3cccs3)c1C#N)CCC2 (configuration not stated) returned ATXN2 expr inh -5%, RORg inh inconclusive, S2 tox inactive, Gal4-VP16 FLuc 25µM*, HepG2 viability -1% and TGFb inhibitor 8%.
`CCn1nc(C)cc1C(=O)Sc1ccc(Cl)cc1Cl` gave ATXN2 expr inh -27%, RORg inh inconclusive, S2 tox inactive, Gal4-VP16 FLuc -6%, HepG2 viability -23% and TGFb inhibitor inconclusive.
